According to PubChem BioAssay AID2577 (National Center for Advancing Translational Sciences (NCATS), 2010):
A number with no mark means an inactive call. The call rests on the fitted dose curve; in most records, active means well fitted curve in the direction sought with a large enough effect; inactive means no such curve, though single readings can be large or run the other way.

Each molecule was assayed against Lysosomal alpha-glucosidase (Homo sapiens) (UniProt P10253) (assay: qHTS Assay for Inhibitors and Activators of N370S glucocerebrosidase as a Potential Chaperone Treatment of Gaucher Disease: Alpha-Glucosidase Counterscreen). Conditions: purified human alpha-glucosidase, 4MU-alpha-glucoside fluorescence.
Text: NIH Chemical Genomics Center [NCGC] NIH Molecular Libraries Probe Production Centers Network [MLPCN] MLPCN Grant: MH086442-01 Assay Submitter (PI): Wei Zheng Glucocerebrosidase (GC) catalyzes the hydrolysis of beta-glucocerebroside to glucose and ceramide in lysosomes. Mutations in the glucocerebrosidase gene result in Gaucher disease, an autosomal recessive lysosomal storage disorder. Many of the mutations encountered in patients with Gaucher disease are missense alterations that may cause misfolding, decreased stability and/or mistrafficking of this lysosomal protein. […] These inhibitors include iminosugar analogs and three non-iminosugar inhibitors identified from a previous HTS of 62,000 compounds with the wild type recombinant enzyme. However, the enhancement of enzyme activity by the chaperone action of an enzyme inhibitor must be balanced against the direct inhibition of the enzyme. An enzyme activator could also function as a chaperone by binding to the enzyme and helping to correct its misfolding and mistrafficking. While activators for GC have not yet been identified, they may have better therapeutic potential than inhibitors. Therefore the discovery and development of chemical activators may provide a new strategy for the chaperone therapy. To characterize compound selectivity, selected hits from the primary screen were screened against purified alpha-glucosidase, a related sugar hydrolase. Alpha-glucosidase is responsible for hydrolysis of terminal, non-reducing 1,4-linked alpha-D-glucose residues with release of alpha-D-glucose.
NCGC Assay Protocol Summary: This is a fluorogenic enzyme assay with 4-methylumbelliferyl-alpha-D-[…] as the substrate and human alpha-glucosidase as the enzyme preparation. Upon the hydrolysis of this fluorogenic substrate, the resulting product, 1. 4-methyllumbelliferone, can be excited at 365 nm and emits at 440 nm which can be detected by a standard fluorescence plate reader. Data were normalized to the controls for basal activity (without enzyme) and 100% activity (with enzyme). The AC50 values were determined from concentration-response data modeled with the standard Hill equation. Assay buffer: 50 mM citric acid (titrated with potassium phosphate to pH 5.0), 0.005% Tween-20, pH 5.0. (pH 5.0 is an optimal condition for this enzyme assay) 1536-well assay protocol for the human alpha-glucosidase: (1) Add 2 ul/well of enzyme (4 nM final) (2) Add 23 nL compounds in DMSO solution. The final titration was 0.7 nM to 77 uM. (3) Add 1 ul of substrate (400 uM final) (4) Incubate at room temperature for 20 min. (5) Add 2 ul stop solution (1M NaOH and 1M Glycine mixture, pH 10) (6) Detect the assay plate in a ViewLux plate reader (PerkinElmer) with Ex=365 nm and Em=440nm. Keywords: Alpha-glucosidase, Pompe Disease, pharmacological chaperone, chaperone therapy, high throughput screening, alpha-glucosidase inhibitor, MLSMR, MLSCN, NIH Roadmap, qHTS and NCGC

SMILES | max response [%]
COc1ccc(S(=O)(=O)N2CCN(c3nc(-c4cccs4)nc4ccccc34)CC2)cc1OC | -12
O=S(=O)(c1ccccc1F)N1CCN(c2nc(-c3cccs3)nc3ccccc23)CC1 | -14.1
O=S(=O)(c1ccccc1)N1CCN(c2nc(-c3cccs3)nc3ccccc23)CC1 | -12.9
N#Cc1ccc(S(=O)(=O)N2CCN(c3nc(-c4cccs4)nc4ccccc34)CC2)cc1 | -5.53
Cc1ccc(S(=O)(=O)N2CCN(c3nc(-c4ccccc4)nc4ccccc34)CC2)cc1 | -13.1
O=S(=O)(c1ccc2ccccc2c1)N1CCN(c2nc(-c3cccs3)nc3ccccc23)CC1 | -7.23
N#Cc1ccccc1S(=O)(=O)N1CCN(c2nc(-c3ccccc3)nc3ccccc23)CC1 | -12.3
O=S(=O)(c1ccc(Cl)cc1)N1CCN(c2nc(-c3ccc(Cl)cc3)nc3ccccc23)CC1 | 1.68
O=S(=O)(c1ccc(F)cc1)N1CCN(c2nc(-c3ccc(F)cc3)nc3cc(Cl)ccc23)CC1 | -3.75
O=[N+]([O-])c1ccc(S(=O)(=O)N2CCN(c3nc(-c4ccccc4)nc4ccccc34)CC2)cc1 | -3.59
NS(=O)(=O)c1ccc(S(=O)(=O)N2CCN(c3nc(-c4ccccc4)nc4ccccc34)CC2)cc1 | -7.36
O=[N+]([O-])c1cccc(S(=O)(=O)N2CCN(c3nc(-c4cccs4)nc4ccccc34)CC2)c1 | -3.53
O=S(=O)(c1cccc(C(F)(F)F)c1)N1CCN(c2nc(-c3cccs3)nc3cc(Cl)ccc23)CC1 | -7.27
O=S(=O)(c1ccc(C(F)(F)F)cc1)N1CCN(c2nc(-c3ccccc3)nc3ccccc23)CC1 | -6.24
CC(C)(C)c1ccc(S(=O)(=O)N2CCN(c3nc(-c4cccs4)nc4ccccc34)CC2)cc1 | -6.75
Cc1ccc(S(=O)(=O)N2CCN(c3nc(-c4cccs4)nc4ccccc34)CC2)cc1 | -8.42
O=S(=O)(c1ccc2c(c1)OCCO2)N1CCN(c2nc(-c3cccs3)nc3ccccc23)CC1 | -3.67
CC(=O)c1ccc(S(=O)(=O)N2CCN(c3nc(-c4ccccc4)nc4ccccc34)CC2)cc1 | -3.56
O=S(=O)(c1ccc(F)cc1)N1CCN(c2nc(-c3cccs3)nc3ccccc23)CC1 | -15.5
CC(=O)c1ccc(S(=O)(=O)N2CCN(c3nc(-c4cccs4)nc4ccccc34)CC2)cc1 | -5.52
O=[N+]([O-])c1ccccc1S(=O)(=O)N1CCN(c2nc(-c3cccs3)nc3ccccc23)CC1 | -3.63
COc1ccc(-c2nc(N3CCN(S(=O)(=O)c4ccccc4)CC3)c3ccccc3n2)cc1 | -7.46
N#Cc1ccccc1S(=O)(=O)N1CCN(c2nc(-c3cccs3)nc3ccccc23)CC1 | -5.04
O=S(=O)(c1cccc(Cl)c1)N1CCN(c2nc(-c3ccccc3)nc3ccccc23)CC1 | -3.54
CCOC(=O)c1ccc(S(=O)(=O)N2CCN(c3nc(-c4cccs4)nc4ccccc34)CC2)cc1 | -8.25
CCOc1ccc(S(=O)(=O)N2CCN(c3nc(-c4ccccc4)nc4ccccc34)CC2)cc1OCC | -7.31
O=S(=O)(c1ccc(Br)cc1)N1CCN(c2nc(-c3ccccc3)nc3ccccc23)CC1 | -1.71
CC(C)(C)c1ccc(S(=O)(=O)N2CCN(c3nc(-c4ccccc4)nc4ccccc34)CC2)cc1 | -7.51
O=S(=O)(c1cccc(C(F)(F)F)c1)N1CCN(c2nc(-c3ccccc3)nc3ccccc23)CC1 | -12.7
O=S(=O)(c1ccc(F)cc1)N1CCN(c2nc(-c3cccc(Br)c3)nc3ccccc23)CC1 | -5.01
